High-throughput results deposited in PubChem BioAssay by National Center for Advancing Translational Sciences (NCATS).
APE1 inh-1: qHTS Assay for Inhibitors of the Human Apurinic/apyrimidinic Endonuclease 1 (APE1). DNA repair nuclease/redox regulator APEX1 (Homo sapiens), P27695. recombinant APE1, TAMRA/BHQ-2 abasic DNA cleavage fluorescence. Potency, µM (doses to about 65.8 µM), for the others: at the highest dose activity change, negative = inhibition, actives largely listed as inhibitors. actives 0.35% (n = 350,000). AID 2517, 2012;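 further: plate controls were vehicle for no effect and reference inhibitor for full effect; nearly all actives have a fitted effect of over 55% in size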
Target sequence (P27695 whole entry, looked up): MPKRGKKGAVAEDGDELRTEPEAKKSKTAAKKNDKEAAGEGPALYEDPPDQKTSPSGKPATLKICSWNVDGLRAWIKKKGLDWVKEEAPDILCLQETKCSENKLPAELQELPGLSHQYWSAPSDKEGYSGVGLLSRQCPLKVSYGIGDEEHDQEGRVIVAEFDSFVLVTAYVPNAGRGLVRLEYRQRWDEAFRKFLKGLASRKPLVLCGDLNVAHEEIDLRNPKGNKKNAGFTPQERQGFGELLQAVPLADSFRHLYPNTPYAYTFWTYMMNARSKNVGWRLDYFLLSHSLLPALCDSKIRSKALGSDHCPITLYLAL
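APE1 at 0.75 nM final was preincubated with compound 15 min at room temperature, then 50 nM double-stranded THF abasic-site substrate (5'-TAMRA/3'-BHQ-2) was added. Fluorescence (ex 525/em 598 nm) was read kinetically; third-minus-first read gave activity.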
FEN1 inh: qHTS Assay for the Inhibitors of Human Flap endonuclease 1 (FEN1); P39748; actives 0.35% (n = 390,000); Recombinant FEN1 flap cleavage, fluorescence, 15 min; Potency, µM (top dose mostly 114 µM), for inactives: top-dose activity change, negative = inhibition, most hits filed as inhibitors; AID 588795, 2011; further: nearly all actives have a fitted effect of over 65% in size
Target sequence (P39748 whole entry, looked up): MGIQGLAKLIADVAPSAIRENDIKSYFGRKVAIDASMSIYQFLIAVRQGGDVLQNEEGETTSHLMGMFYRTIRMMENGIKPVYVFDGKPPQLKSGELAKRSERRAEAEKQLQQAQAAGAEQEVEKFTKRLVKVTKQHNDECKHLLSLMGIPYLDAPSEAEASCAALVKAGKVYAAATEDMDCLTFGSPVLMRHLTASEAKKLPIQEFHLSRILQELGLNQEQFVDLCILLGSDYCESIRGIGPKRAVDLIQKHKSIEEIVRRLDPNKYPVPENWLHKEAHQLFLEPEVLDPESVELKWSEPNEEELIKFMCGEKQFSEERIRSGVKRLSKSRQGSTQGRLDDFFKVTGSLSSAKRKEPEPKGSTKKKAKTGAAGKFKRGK
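Nuclease activity of 10 nM FEN1 was measured after 15 min of room-temperature exposure to titrated compounds, by adding 50 nM flap substrate and reading plates at 0 and 15 min.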
BLM inh-1: qHTS Assay for Inhibitors of Bloom's syndrome helicase (BLM). recombinant BLM DNA unwinding, fluorescence dequenching. RecQ-like DNA helicase BLM (Homo sapiens), P54132. actives 0.2% (n = 350,000). Potency, µM (highest dose often 56.1 µM), for inactives: at the top dose activity change, negative = inhibition, hits mostly inhibitors;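 further: plate controls were vehicle for no effect and no enzyme for full effect; nearly all actives have a fitted effect of over 35% in size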
PGK inhibitor: qHTS Assay to Find Inhibitors of Phosphoglycerate Kinase. Phosphoglycerate kinase, glycosomal (Trypanosoma brucei brucei), P07378. PGK/GAPDH coupled, Kinase-Glo luminescence, 60 min. Potency, µM (top dose mostly 57.5 µM), inactives show at the top dose activity change, negative = inhibition, usual class: inhibitors. actives 0.043% (n = 380,000). AID 602233, 2012; further: nearly all actives have a fitted effect of over 60% in size
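Recombinant glycosomal PGK reaction used 1,3-bisphosphoglycerate generated in-well by GAPDH (100nM final) in 100mM TEA pH 7.6, 5mM MgCl2, 0.01% Tween-20. After 60 minutes at room temperature, ATP was read by Kinase-Glo Plus luminescence end-point.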
RECQ1 inh: qHTS Assay for Inhibitors of RecQ-Like Dna Helicase 1 (RECQ1); ATP-dependent DNA helicase Q1 (Homo sapiens), P46063; RECQ1 DNA unwinding, red fluorescence kinetic read; Potency, µM (titrated, usually from 57.3 µM), inactives show at the top dose activity, negative = inhibition, usual class: inhibitors; actives 0.54% (n = 240,000); AID 2549, 2010;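 further: plate controls were vehicle for no effect and no enzyme for full effect; nearly all actives have a fitted effect of over 30% in size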
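50 nM RECQ1T1 preincubated 15 min with compound in Tris pH 8.0 buffer with MgCl2, DTT, Tween-20 and 2.5 ug/ml poly(dI-dC); started with 200 nM TAMRA/BHQ-2 forked duplex and 2 mM ATP. Unwinding read as fluorescence (525/598 nm), two reads 2 h apart.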
GLS inhibitor: qHTS for Inhibitors of Glutaminase (GLS). Glutaminase kidney isoform, mitochondrial (Homo sapiens), O94925. GLS enzymatic activity, qHTS titration. Potency, µM (titrated, usually from 45.5 µM), for inactives: at the highest dose activity change, negative = inhibition, hits mostly inhibitors. actives 0.21% (n = 410,000). AID 624170, 2012
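hKGA; 45 mM KH2PO4 pH 8.2 + 0.02% Tween-20; cpd via pin tool; 1 mM Gln soln; GluOx/HRP/Amplex Red; RT 30 min; fluor. t0 & final.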
APE1 dye cs: Counterscreen for APE1 Inhibitors: Fluorescent Dye Displacement Assay; shares compounds with APE1 inh-1; DNA fluorescent dye displacement counterscreen, fluorescence; Potency, µM (titrated, usually from 28.5 µM), without a hit: top-dose activity change, negative = inhibition, usual class: inhibitors; actives 7% (n = 480); AID 2564, 2010;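 further: loss of thiazole orange fluorescence as the dye is displaced from duplex DNA; 0% = ThO with dsDNA and no compound and -100% = ThO without dsDNA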
Endo IV inh: Counterscreen for APE1 Inhibitors: qHTS Assay for Inhibitors of Endonuclease IV | shares compounds with APE1 inh-1 | E. coli Endo IV, fluorogenic AP-site DNA cleavage | Potency, µM (titrated, usually from 27.1 µM), without a hit: at the highest dose activity change, negative = inhibition, hits mostly inhibitors | actives 4% (n = 560);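 further: plate controls were uninhibited enzyme wells for no effect and no enzyme buffer wells for full effect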
APE1 inh-2: Confirmation qHTS Assay for Inhibitors of the Human Apurinic/apyrimidinic Endonuclease 1 (APE1); shares compounds with APE1 inh-1; purified APE1, fluorogenic abasic-site DNA cleavage; Potency, µM (titrated, usually from 57.1 µM), inactives show top-dose activity change, negative = inhibition, most hits filed as inhibitors; actives 44% (n = 750); further: nearly all actives have a fitted effect of over 30% in size
APE1 FP inh: qHTS FP-Based Assay for Inhibitors of the Human Apurinic/apyrimidinic Endonuclease 1 (APE1) | shares compounds with APE1 inh-1 | APE1 binding to TAMRA-labelled double-stranded DNA, fluorescence polarization displacement | Potency, µM (series often up to 28.5 µM), without a hit: top-dose activity, negative = inhibition, hits mostly inhibitors | actives 7% (n = 480) | AID 2573, 2010
BLM inh-2: qHTS Confirmation Assay for Inhibitors of Bloom's syndrome helicase (BLM); shares compounds with BLM inh-1; BLM DNA unwinding, fluorescence quenching, biochemical; Potency, µM, for the others: max response, negative = inhibition, most hits filed as inhibitors; actives 40% (n = 220);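 further: strand separation dequenches TAMRA so unwinding raises red fluorescence; series mostly up to about 69 µM; nearly all actives have a fitted effect of over 45% in size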
* marks the source's active call; other numbers are inactive results; i = inactive; u = inconclusive; x = no result given; [ ] = another dose, or the depositor's remark. A selection: hits, their analogues and other compounds. The true share with any hit is near 0.86%. The call rests on the fitted dose curve; in most records, active means well fitted curve in the direction sought with a large enough effect; inconclusive means small, poorly fitted or top-dose-only effect, or another doubt; inactive means no such curve, though single readings can be large; an effect the other way counts as inactive or inconclusive. Unless noted, on the % scale 0 is the no-effect control and ±100 the full control effect; potency means the concentration at half of the fitted maximal effect.

SMILES | APE1 inh-1 | FEN1 inh | BLM inh-1 | PGK inhibitor | RECQ1 inh | GLS inhibitor | APE1 dye cs | Endo IV inh | APE1 inh-2 | APE1 FP inh | others
O=C1NN(c2ccccc2)C(=O)/C1=C\c1ccc2c(c1)OCO2 | 16% | 0% | -5% | i | x | -26% | x | x | x | x
Cc1c(C(=O)OCC2CCCO2)[nH]c2c1C(=O)CC(c1ccco1)C2 (stereo unspecified) | 7.1µM* | u | 14µM* | u | 25µM* | -2% | -4% | u | 4.5µM* | u | BLM inh-2=18µM*
O=c1c(OC2OC(CO)C(O)C(O)C2OC2OC(CO)C(O)C(O)C2OC2OC(CO)C(O)C(O)C2O)c(-c2ccc(O)c(O)c2)oc2cc(O)cc(O)c12 (stereo unspecified) | u | -25% | -2% | -21% | -8% | 41% | -21% | 2% | 10µM* | u
O=C(Cc1csc(N2CCOCC2)n1)N/N=C/c1ccc(O)c(O)c1O | 2.2µM* | u | -12% | -7% | u | u | u | 92% | u | 4%
COc1ccc(-n2nc3c(=O)[nH][nH]c3cc2=O)cc1 | u | u | -29% | -15% | -26% | 0% | x | x | u | x
Cc1cc(C(=O)N/N=C/c2ccc(O)c(O)c2O)c(C)n1-c1ccccc1 | 4.5µM* | -29% | -7% | -8% | -1% | 16µM* | -10% | 30% | u | -87%
CCC(/C=C1\Sc2ccc(OC)cc2N1CC)=C\c1sc2ccc(OC)cc2[n+]1CCCS(=O)(=O)[O-] | u | u | 4% | u | -8% | 6% | x | x | x | x
O=C(Nc1ccc([N+](=O)[O-])cc1Cl)c1cc(Cl)ccc1O | -24% | u | 3% | -7% | -5% | -1% | x | x | x | x
Cc1ccc(S(=O)(=O)N2CCCCC2)cc1C(=O)Nc1ccc(S(=O)(=O)Nc2ncccn2)cc1 | u | u | -17% | -23% | u | -15% | x | x | u | x
CCCn1c(=O)c2sccc2n2c(CCCC(=O)N3CCN(c4cccc(C)c4C)CC3)nnc12 | x | -11% | 0% | i | x | -10% | x | x | x | x
CCn1cc(C(=O)O)c(=O)c2cc(F)c(N3CCN(S(=O)(=O)c4ccc(NC(=O)OC)cc4)CC3)cc21 | 3% | u | -4% | -1% | 3% | -2% | x | x | -28% | x
COc1cccc(/C=N/NC(=S)NC2CC3CCC2C3)c1OC (stereo unspecified) | 0.56µM* | -16% | -7% | -5% | -5% | 7% | 3% | -5% | -9%[24.4 µM] | u
O=C(Cn1c(=O)n(Cc2ccco2)c(=O)c2c3c(sc21)CCCCC3)Nc1ccccc1 | 11µM* | u | 20µM* | -5% | 13µM* | -8% | u | -5% | u | -1% | BLM inh-2=u
O=C1c2ccccc2C(=O)c2c1ccc(C(=O)N1CCCCC1)c2NCCO | -5% | -14% | -1% | 0% | -4% | 0% | x | x | x | x
CCCOc1ccccc1-c1nc2n[nH]nc2c(=O)[nH]1 | -5% | -7% | -13% | i | 16% | 14% | -7%[57.1 µM] | 8%[57.1 µM] | 1% | 22%[57.1 µM]
CCCN1CCN(CCCNC(=O)c2ccc3c(c2)sc2nc(-c4ccc(OC)cc4)cn23)CC1 | x | 18% | 2% | 7% | x | 0% | x | x | x | x
Cc1ccc2nc(CSc3nnc(-c4ccco4)o3)cc(=O)n2c1 | 22µM* | 9% | u | -3% | u | -3% | -7% | 4% | -22% | -4%
COc1ccc(C2c3cc(OC)c(OC)cc3Cc3c4cc(OC)c(OC)cc4cc[n+]32)cc1OC (stereo unspecified) | u | x | 119% | x | 27% | x | x | x | x | x
N[C@H]1CN(c2c(F)cc3c(=O)c(C(=O)O)cn(C4C[C@@H]4F)c3c2Cl)CC12CC2 (stereo partly specified) | x | x | x | x | x | -4% | x | x | x | x
COc1ccc(NC(=O)C2(N(C(=O)Cn3nnnc3N)c3ccc(OC)cc3)CCCCC2)cc1 | 34% | 3% | -1% | -7% | x | -5% | x | x | x | x
COC1=C(OC)C(=O)c2ccccc2C1=O | -5% | u | x | x | -11% | x | x | x | x | x
Cc1ccc(C(=O)O)cc1-c1ccc(/C=C2\SC(=O)N(CC(=O)Nc3ccccc3)C2=O)o1 | u | 50µM* | -6% | -16% | -17% | -13% | x | x | 40µM* | x
O=C(/C=C/c1ccc(C(F)(F)F)cc1)OC(C(=O)NC1CC1)c1ccccc1 (stereo unspecified) | x | 16% | x | x | x | x | x | x | x | x
C=C(C)C(=O)Nc1cccc(C2=NOC3(C2)C[C@H](C(N)=O)N(C(=O)COc2ccc(Cl)cc2)C3)c1 (stereo partly specified) | u | -20% | -15% | u | 18µM* | 10µM* | x | x | u | x
COc1cc(C[C@@H](C)[C@@H](C)Cc2ccc(O)c(OC)c2)ccc1O | -16% | -2% | x | 6% | x | 16% | x | x | x | x
COc1ccc(-c2nc(CNC(=O)Nc3ccccc3)c(C)o2)cc1 | x | 0% | -1% | 0% | x | 3% | x | x | x | x
O=C1/C(=C\c2ccc(O)c(O)c2)SC(=S)N1Cc1ccccc1 | -12% | u | -12% | -17% | x | 28% | x | x | x | x
